ELG1 repair inh: blocks ELG1-dependent DNA repair in HEK293T cells | HEK293T ELG1-luciferase reporter, luminescence, 16 h; DNA damage induced by 5-fluorouridine | Potency, µM (doses to about 46.1 µM), without a hit: at the top dose activity change, negative = inhibition, most hits filed as inhibitors | hit rate 2.3% among 330,000 | AID 504467; also: % is scaled to controls: 0 for no effect and ±100 for the full control effect; nearly all actives have a fitted effect of over 55% in size
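Cells (2,000 per well) received 5-fluorouridine plus test compound or DMSO and were incubated 16 hr at 37 °C, 5% CO2. Luciferase activity was read by luminescence 30 min after ONE-Glo addition; signal suppression marked inhibition of damage-induced ELG1 function.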
VP16 counter: Gal4-VP16 reporter inhibition counter-screen. Drosophila S2 Gal4-VP16 UAS-luciferase, luminescence, 20 h. Potency, µM (titrated, usually from 53.6 µM), inactives show at the top dose activity, negative = inhibition, most hits filed as inhibitors. hit rate 3.5% among 310,000;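 also: Gal4-VP16 expression switched on by copper sulfate through the metallothionein promoter; % is scaled to controls: 0 for no effect and ±100 for the full control effect; nearly all actives have a fitted effect of over 50% in size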
MCF10A rerep: DNA re-replication induction in MCF 10a cells. MCF 10A DNA re-replication, Hoechst nuclear intensity, 48 h. Potency, µM (series often up to 46.1 µM), for the others: at the highest dose activity, positive = re-replication, usual class: activators. hit rate 2.9% among 350,000; also: % of control where 0% means no effect; nearly all actives have a fitted effect of over 50% in size
SW480 rerep: induces DNA re-replication in SW480 colon adenocarcinoma cells; SW480 DNA re-replication, Hoechst DNA content imaging, 48 h; Potency, µM (titrated, usually from 46.1 µM), for the others: at the highest dose re-replication activation, usual class: activators; hit rate 1.8% among 340,000; AID 624297; also: % of control where 0% means no effect; nearly all actives have a fitted effect of over 55% in size
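Hoechst fluorescence of nuclei (405 nm excitation, 500-530 nm emission) measured by plate-scanning imager after 48 hr compound exposure at 37 C; re-replication scored as increased number of nuclei with elevated intensity.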
RORg inh: ROR gamma (mouse) transcription inhibition; AID 2551; hit rate 5.4% among 310,000; Drosophila S2 Gal4-RORgamma UAS-luciferase reporter, 20 h; Potency, µM (series often up to 53.6 µM), without a hit: at the highest dose activity change, negative = inhibition, most hits filed as inhibitors; P51450; also: % is scaled to controls: 0 for no effect and ±100 for the full control effect; nearly all actives have a fitted effect of over 60% in size
Target sequence (P51450 whole entry, looked up, the tested form may be a part): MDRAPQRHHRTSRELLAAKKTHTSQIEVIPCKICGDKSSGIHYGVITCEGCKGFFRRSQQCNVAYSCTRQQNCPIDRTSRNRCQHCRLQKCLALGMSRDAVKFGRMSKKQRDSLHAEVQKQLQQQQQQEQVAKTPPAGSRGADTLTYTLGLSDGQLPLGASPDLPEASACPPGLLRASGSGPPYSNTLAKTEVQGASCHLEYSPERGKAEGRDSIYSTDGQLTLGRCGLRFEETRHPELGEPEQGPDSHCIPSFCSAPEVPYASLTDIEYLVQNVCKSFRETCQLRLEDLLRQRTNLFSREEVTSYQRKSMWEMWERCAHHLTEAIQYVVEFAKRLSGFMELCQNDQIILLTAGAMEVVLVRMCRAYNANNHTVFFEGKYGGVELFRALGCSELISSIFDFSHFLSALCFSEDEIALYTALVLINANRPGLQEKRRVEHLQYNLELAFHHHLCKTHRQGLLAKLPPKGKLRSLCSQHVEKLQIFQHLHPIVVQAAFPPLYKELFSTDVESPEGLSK
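Schneider cells (Drosophila), stable Gal4 DBD–ROR gamma + UAS-luc; 1 hr cmpd preincubation; Cu2+ induction 700 uM final; 20 hr ambient; luminescence.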
* marks the source's active call; other numbers are inactive results; ? = inconclusive; . = no result given; [ ] = dose if it differs, or a comment. Compounds with a hit are over-represented: about 10% of the library has one in this group of screens. Calls follow the shape of the dose curve; as a rule, active = well fitted curve in the direction sought with a large enough effect; inconclusive = small, poorly fitted or top-dose-only effect, or another doubt; inactive = no such curve, though single readings can be large; an effect the other way counts as inactive or inconclusive. Potency is read from the fitted curve at half-maximal effect.

SMILES	ELG1 repair inh	VP16 counter	MCF10A rerep	SW480 rerep	RORg inh
CC/C(=N\NC(=O)c1ccncc1)C12CC3CC(CC(C3)C1)C2	5.0%	7.1%	0.6%	-0.7%	-5.5%
CC1=CC(C)(C)NC(=S)N1c1cccc(Cl)c1	.	.	4.6%	0.1%	.
CC(C)CCNC(=O)CN(Cc1cccs1)C(=O)CCC(=O)Nc1nccs1	-16.6%	14.9%	0.8%	1.2%	-17.3%
COc1ccc(/C=C/c2nc3ccccc3n2C)cc1	?	?	15.4%	0.7%	2µM*
CCN(CC)S(=O)(=O)c1c(Br)cc(C)cc1Br	-8.9%	-2.1%	2.0%	-4.8%	-0.1%
CC(=O)c1c(C)nc2ccc([N+](=O)[O-])cc2c1-c1ccccc1	-15.6%	3.5%	-0.6%	-2.0%	27.5%
CC(c1ccc(F)cc1)n1c(Cn2ncc3ccccc3c2=O)n[nH]c1=S (stereo unspecified)	-20.9%	23.5%	9.9%	-5.2%	-42.2%
C/C(N)=C(/C#N)C(=O)CSc1nc2ccccc2c(=O)n1CCCO	-1.9%	-13.0%	0.0%	-3.1%	34.5%
O=C(NC(Nc1nc2ccc([N+](=O)[O-])cc2s1)(C(F)(F)F)C(F)(F)F)c1cccnc1	?	6.31µM*	27.6%	12.0%	?
COc1ccc2c(c1)oc(=O)c1cc(OC)ccc12	?	-16.4%	1.3%	-12.5%	-0.5%
CC(Sc1nnc(-c2ccccc2Br)n1-c1cccc(C(F)(F)F)c1)C(N)=O (stereo unspecified)	4.7%	2.4%	-2.2%	-2.2%	33.7%
COc1ccccc1-c1nnc(Sc2nc([N+](=O)[O-])nn2C)o1	?	?	9.2µM*	?	?
CNc1cc(C(F)(F)F)nc(-c2ccccn2)n1	-20.7%	12.6µM*	-0.9%	-18.2%	0.708µM*
Cc1ccn2cc(-c3cccc([N+](=O)[O-])c3)nc2c1	?	?	-0.9%	-10.6%	10µM*
COc1ccc2c(-c3ccccc3)cc(SCC(=O)NC(N)=O)nc2c1	5.8%	-19.3%	5.8µM*	-38.1%	2.9%
Cc1ccc(C(=O)/C=C/c2ccc(Br)cc2)o1	?	-9.0%	7.31µM*	18.4µM*	?
CCC(C(=O)NNC(=O)c1cnccn1)c1ccccc1 (stereo unspecified)	-11.8%	15.8µM*	14.7%	?	11.2µM*
CCc1ccc(CN(C)C(=O)CCc2nnc(CCc3ccccc3OC)o2)nc1	-9.6%	-17.3%	0.1%	-2.4%	33.4%
Cc1ccccc1/C=N/Nc1ncnc2nc[nH]c12	?	0.6%	-0.1%	18.4µM*	15.4%
Cc1ccc(-c2nc3ccc(Cl)cc3c(=O)n2O)cc1	?	11.2µM*	?	?	?
Cc1cc(-c2n[nH]c(=S)n2/N=C/C(Cl)=C/c2ccccc2)n[nH]1	15.9%	?	4.61µM*	?	8.91µM*
Cc1ccc(C(=O)Nc2cccnc2Cl)cc1Cl	?	17.4%	-4.9%	-7.8%[9.22 µM]	10.3%[1.91 µM]
NNC(=O)c1ccc(Cn2cccn2)o1	6.3%	18.5%	?	2.31µM*	-36.0%
O=C(CSc1nnc(NC(=O)c2ccc(F)cc2F)s1)NC1CC1	?	-19.2%	0.2%	-4.1%	-19.0%
CC(=O)N1CCC2(CC1)C/C(=N\NC(=S)Nc1ccccc1F)c1cc(O)ccc1O2	-9.5%	-5.0%	?	?	12.6µM*
SMILES	ELG1 repair inh	VP16 counter	MCF10A rerep	SW480 rerep	RORg inh
Cc1c(OCC(=O)NC2CC(C)(C)NC(C)(C)C2)ccc2c1oc(=O)c1ccccc12	18.1%	-6.6%	2.4%	13µM*	-12.0%
COc1cc(CNc2ccc(CNc3ncn[nH]3)cc2)cc(Cl)c1OCc1ccccc1	?	-2.2%	?	?	37.1%
Clc1ccc(-n2nnnc2Sc2ncnc3sccc23)cc1	.	.	10.3µM*	6.51µM*	.
O[C@@H]1CCN2Cc3ccccc3N=C12	.	-6.8%	.	.	-2.2%
O=C(CN1C(=O)COc2ccccc21)NCCCN1CCOCC1	14.5%	6.1%	-1.2%	2.7%	-19.4%
CCCn1c(SCC(=O)Nc2nnc(C)s2)nnc1C1CC1	0.3%	-13.7%	-20.0%	-3.2%	-6.2%
Cc1nc2cc(Cl)c(Cl)cc2n1-c1ccccn1	-25.7%	.	-9.2%	0.5%	.
O=C1[C@H]2[C@H]3[C@H](O)[C@H](O)C/C(=N/OC[C@@H](O)COCc4ccco4)[C@@H]3CC[C@@H]2C(=O)N1Cc1ccccc1	.	-1.4%[10 µM]	.	.	8.3%[10 µM]
C#CCN(Cc1ccccc1)S(=O)(=O)C=C	-28.1%	.	25.9µM*	?	.
Cc1cc(C=C2C(=O)c3ccccc3C2=O)c(C)n1-c1ccc(C(=O)O)cc1	-11.5%	15.7%	14.4%	0.1%	-13.4%
O=C(Nc1nccs1)c1ccc(COc2ccccc2Br)o1	-10.2%	-78.8%	-5.5%	0.7%	?
Cc1ccc(/C=N/NC(=O)c2cc(C)oc2C)cc1	?	?	?	4.61µM*	-41.7%
O=C(Cc1cccs1)NNC(=S)NC(=O)c1ccccc1	-0.7%	10µM*	?	-4.4%	7.94µM*
CCOC(=O)c1sc2nc(C(C)C)c3c(c2c1N)CCC3	5.6%	-4.5%	3.66µM*	18.4µM*	20.1%
CC1(C)C(=O)C=CC(=O)C(C)(C)C(=O)C=CC(=O)C(C)(C)C2=CC=C(O2)C(C)(C)C(=O)C=CC1=O	.	.	7.31µM*	?	.
COCCNC(=S)NNC(=O)c1cc(C2CC2)nc2ccccc12	2.7%	-27.0%	12.6%	-5.0%	11.2µM*
COc1ccc(OC)c(/C=C/C(=O)OCC(=O)N2CCN(S(=O)(=O)c3ccc(C)cc3C)CC2)c1	7.6%	.	3.7%	1.3%	.
CCc1ccc(-n2c(=O)c3c(C)c(C(=O)N(C)C)sc3n(CC(=O)NCc3ccco3)c2=O)cc1	3.0%	-5.4%	-11.4%	-0.6%	-5.1%
COc1ccccc1-c1nnc(NC(=O)c2ccc3c(c2)OCO3)s1	-5.0%	2.5%	?	5.8µM*	-21.9%
O=C(NCC1CCCO1)c1cn(Cc2ccccc2)nc1-c1ccc(Cl)cc1 (stereo unspecified)	?	.	0.9%	-3.1%	.
CC1=C(C(=O)OCc2ccccc2)C(c2ccc3ccccc3c2)NC(=O)N1CCCCCC(=O)O (stereo unspecified)	1.1%	-0.6%	-23.1%	?	7.94µM*
CN(C)c1oc(/C=C/c2cccs2)nc1S(=O)(=O)c1ccccc1	0.6%	7.8%	18.4µM*	23.1µM*	?
COc1ccc(CCNCC(O)Cn2c3ccccc3c3ccccc32)cc1OC (stereo unspecified)	-21.3%	?	9.2µM*	-2.0%	?
O=C1S/C(=C\c2ccc(O)c([N+](=O)[O-])c2)C(=O)N1Cc1cccc([N+](=O)[O-])c1	?	9.3%	?	-4.1%	24.0%
Cc1cc(C)nc(SC2=CS(=O)(=O)c3ccccc32)n1	?	28.6%	16.4µM*	20.6µM*	-36.1%
